Here are results for 40 molecules from PubChem BioAssay (NCI).

Molecules are shown by their SMILES. Where “and” joins values, the source holds several entries; their conditions need not be identical. Equal entries are not always repeated. About 83,000 compounds went through this panel and 20% of them were active in at least one assay; those are over-represented in the sample as a whole.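 Single-concentration screen, 48 h exposure, 96-well plates. Endpoint: percent growth. Below 10 = active.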 Calls of active or inactive are those of the source.

This assay relates to HOP-62 NSCLC. The assay can be described thus: NCI-60 one-dose screen, 48 h (100 = growth as untreated, 0 = no growth, -100 = all killed). The settings on record: 10 µM unless noted. The method, then:
Growth inhibition of the HOP-62 human Non-Small Cell Lung tumor cell line is measured as a screen for anti-cancer activity. Cells are grown in 96 well plates and exposed to the test compound for 48 hours. Compounds are tested at a single concentration, which is 10^-5 M for most compounds. The reported endpoint is percent growth (GI% or GIPRCNT), where numbers from 0 - 100% represent growth inhibition, and numbers from -100% - 0 represent cell death. For example, a value of 40 represents 60% growth inhibition. A value of 0 means no net growth occurred over the course of the experiment. A value of -40 indicates 40% of cells at the beginning of the experiment died by the end of the experiment. A value of -100 means all cells are dead at the end of the experiment.
NCI-60 Human Tumor Cell Lines Screen was performed using the standard one-dose NCI protocol, which is described in more detail at https://dtp.cancer.gov/discovery_development/nci-60/default.htm.
Compounds with GIPRCNT values below 10 were considered active. Activity score was based on GIPRCNT using the following formula: […]
Score is 0 for GIPRCNT values of 100 or above, 50 for GIPRCNT values of 0, and 100 for GIPRCNT values of -100.
For the molecule `CCCC1CCCCC12C(=O)NC(=O)NC2=O` (stereo not given), the growth was 107% (inactive).
Next, `O=[N+]([O-])c1ccc(OCc2ccc(S(=O)(=O)F)c(Cl)c2)c(Cl)c1`: 106% (inactive); `C[C@]12CC[C@H](O)C[C@@H]1CC[C@@H]1[C@@H]2CC[C@]2(C)OC(=O)CC[C@@H]12`: 97.3% (inactive).
`C[C@]12CC[C@H]3[C@@H](CC=C4c5nc(-c6ccc(Br)cc6)sc5CC[C@@]43C)[C@@H]1CC[C@@H]2O`: the growth was 106% (inactive).
The same measure for `CC(=O)c1cccc(S(=O)(=O)F)c1`: 98.4% (inactive); for `CC[C@@H](C)C(=O)O[C@H]1[C@H](O)[C@H]2[C@@H](CN3C[C@@H](C)CC[C@H]3[C@@]2(C)O)[C@@H]2C[C@]34O[C@]5(O)[C@@H](OC(=O)[C@@](C)(O)CC)CC[C@@]3(C)[C@@H]5[C@@H](OC(C)=O)[C@@H](OC(C)=O)[C@H]4[C@@]21O`: 82.8% (inactive).
Next, `CC12CCC3C4CCC(=O)C=C4CCC3C1CC1CC(=O)OC12` (stereo not given): 88% (inactive); `ClC1OC(Cl)(Cl)C(Cl)(Cl)OC1(Cl)Cl` (stereo not given): 104% (inactive); `CN1[C@@H](CC(=O)c2ccccc2)CCC[C@H]1CC(=O)c1ccccc1`: 110% (inactive).
In the case of `C/C=C(/C)C(=O)O[C@H]1CC[C@@]2(C)[C@@H]3CC[C@H]4[C@]5(O)C[C@H](O)[C@@]6(O)[C@@H](CN7C[C@@H](C)CC[C@H]7[C@@]6(C)O)[C@]5(O)C[C@@]42O[C@@]13O`, the growth is -56.5% (active).
Take `Cc1cc[c-]cc1.Fc1c[c-]c(-c2ccccn2)c(F)c1.N#CCC[PH+](CCC#N)c1ccccc1.[Pt+2]`: the growth was 116% (inactive).
Next, `O=[N+]([O-])c1cc(Cl)c(Cl)cc1Cl`: 112% (inactive) and 107% (inactive); `CC1=CC(=O)CCC12CCOC2=O` (stereo not given): 99.5% (inactive); `O=C(Cc1ccccc1)NC(O)C(Cl)(Cl)Cl` (stereo not given): 110% (inactive).
With `COC1C(O)CC(OC2CC(Oc3cc4cc5c(c(O)c4c(O)c3C)C(=O)[C@@H](OC3CC(OC4CC(OC6CC(C)(O)C(OC(C)=O)C(C)O6)C(O)C(C)O4)C(O)C(C)O3)[C@H]([C@H](OC)C(=O)[C@@H](O)[C@@H](C)O)C5)OC(C)C2OC(C)=O)OC1C` (stereo not given in full), the growth was -11.7% (active).
`COc1ccc2c(c1)C1(C)CCN(C)CC(C1)C2O` (stereo not given): the growth was 100% (inactive).
For the molecule `N#CCc1ccc(CC#N)cc1`, the growth was 88.4% (inactive).
As to `O=C/C=C/c1ccco1`, the growth is 94.7% (inactive).
Next, `[N-]=[N+]=CC(=O)CCC(=O)C=[N+]=[N-]`: 92.6% (inactive).
Next, `CCN(CC)CCn1c(=O)n(C)c2ccccc21`: 107% (inactive).
The same measure for `O=C1c2ccccc2C(=O)N1N1CC1c1ccccc1` (stereo not given): 111% (inactive); for `Cn1cc(C(=O)C[n+]2ccccc2)c2ccccc21`: 95.6% (inactive); for `CCOC(=O)P(=O)(OCC)OCC`: 109% (inactive).
Consider `ClCc1ccc(Cl)c(Cl)c1`, for which the growth is 111% (inactive).
As to `C[C@]12CCc3sc(Nc4ccc(F)cc4F)nc3C1=CC[C@@H]1[C@@H]2CC[C@]2(C)C(=O)CC[C@@H]12`, the growth was 87.1% (inactive).
The same measure for `C[Se]/C=C1/C(=O)N(c2c(Cl)cccc2Cl)c2ccccc21`: 22% (inactive); for `CCCCCCCCCCCCCCCCCC1OCC(COC(=O)O[C@@H](C(=O)O[C@H]2C[C@@]3(O)[C@@H](OC(=O)c4ccccc4)[C@@H]4[C@]5(OC(C)=O)CO[C@@H]5C[C@H](O)[C@@]4(C)C(=O)[C@H](OC(C)=O)C(=C2C)C3(C)C)[C@@H](NC(=O)c2ccccc2)c2ccccc2)O1` (stereo not given in full): 60.5% (inactive); for `COc1cc(/C=C\[N+](=O)[O-])ccc1OCc1ccccc1`: 30.7% (inactive).
The same measure for `N#CC(NC(=O)CCl)=C(Cl)Cl`: 73.2% (inactive); for `CN1CCC2(CC1)C(C#N)C(=O)NC(=O)C2C#N` (stereo not given): 94.3% (inactive).
Next, `CCCCCCCCCCCCCCCC[N+](C)(C)C`: -76.6% (active) and -23.9% (active).
On to `O=C(O)C(O)c1ccc(Cl)cc1` (stereo not given), for which the growth was 107% (inactive).
In the case of `O=C1C=C(N2CC2)c2ccccc2C1=O`, the growth is 76% (inactive).
The same measure for `C[N+]12CCC34C5=CC(=O)C(=O)C=C5[N+]5(C)C(=O)CC6OCC=C(C1)C(CC32)C6C45` (stereo not given): 102% (inactive); for `O=[N+]([O-])c1cc(Br)c(O)c(Br)c1`: 96.9% (inactive).
Next, `COc1ccc(N)cc1OC`: 104% (inactive); `COC(=O)C1=CO[C@@H](C)[C@@H]2CN3CCc4c([nH]c5cc(OC)ccc45)[C@@H]3C[C@H]12`: 113% (inactive).
As to `O=CC1(c2ccccc2)CCN(Cc2ccccc2)CC1`, the growth was 112% (inactive).
As to `C/C(=C(\c1ccc(OCCN2CCOCC2)cc1)c1ccc(OC(=O)Cc2ccccc2)cc1)c1ccc(Cl)cc1`, the growth is 98.9% (inactive).
Next, `CNC(=O)Oc1ccc(Cl)cc1SSc1cc(Cl)ccc1OC(=O)NC`: 95.2% (inactive).
